Results published in PubChem BioAssay.
Values joined by “and” are separate entries in the source; they are usually repeats but may differ in a detail not shown here. Identical values can stand only once. Results filed as inconclusive are left out. Active and inactive are the calls of the source.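 How the source made its calls, unless noted: active means z-score of at least 1.8 in each of two replicates, scored against plate mean and spread of sample wells; inactive means the rest.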

Legend:
[1] = liver-stage malaria parasite growth inhibition, primary screen, cell-based, HepG2, luciferase luminescence, HepG2 viability (AID 624349; in the data active means parasite load remaining mostly below about 12%, no sharp cut-off; inactive means mostly above about 10%;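 further: 100% = mean of DMSO negative control wells on the same plate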); conditions: P. berghei liver stage in HepG2, luciferase luminescence, concentration not given here; parasite load remaining: stronger effect = lower value; viability: measured here: HepG2 viability without parasites
[2] = tested on: Aerobactin synthetase IucA (Klebsiella pneumoniae); experiment: IucA aerobactin synthetase inhibitors, biochemical, Tocris library, absorbance (AID 1345561; call rule not given here;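 further: 100% = enzyme without compound and 0% = no enzyme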); conditions: purified IucA enzyme assay, absorbance (OD) read-out; stronger effect = lower value;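 tested at 8 µM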
[3] = growth inhibition of DIPG glioma cells, dose response, cell-based, SU-DIPG-XVII, MIPE5.0, CellTiter-Glo, qHTS (AID 1347060; cut-off not given, nearly all actives have AC50 up to about 26 µM); conditions: SU-DIPG-XVII viability, CellTiter-Glo ATP luminescence
[4] = growth inhibition of DIPG glioma cells, dose response, cell-based, SU-DIPG-XIII, MIPE4.0, CellTiter-Glo, qHTS (AID 1347061; cut-off not given, nearly all actives have AC50 up to about 37 µM;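 further: cells exposed to compound for 48 hours before readout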); conditions: SU-DIPG-XIII viability, CellTiter-Glo ATP luminescence
[5] = growth inhibition of DIPG glioma cells, dose response, cell-based, JHH-DIPG-1, MIPE4.0, CellTiter-Glo, qHTS (AID 1347062; cut-off not given, nearly all actives have AC50 up to about 27 µM); conditions: JHH-DIPG-1 viability, CellTiter-Glo ATP luminescence
[6] = growth inhibition of DIPG glioma cells, dose response, cell-based, SU-DIPG-IV, MIPE4.0, CellTiter-Glo, qHTS (AID 1347063; cut-off not given, nearly all actives have AC50 up to about 30 µM;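 further: compound exposure lasted 48 hours before the viability readout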); conditions: SU-DIPG-IV viability, CellTiter-Glo ATP luminescence
[7] = SU-DIPG-XXV glioma cell viability, MIPE5.0 library, qHTS (AID 1347068; cut-off not given, nearly all actives have IC50 up to about 30 µM)
[8] = survival rescue of mitochondrial mutant cells in low glucose, primary screen, MELAS cybrids, Rieske KO mouse fibroblasts, CellTiter-Glo (AID 1508586;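 active means mean z-score across replicates of 1.96 or higher in either the MELAS or the Rieske mutant cell line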;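 further: z relative to plate mean and SD of compound and empty wells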)
[9] = viability rescue of complex I mutant cybrids, primary screen, cell-based, galactose medium, ATP luminescence (AID 1645843); conditions: complex I mutant cybrid cells, 72 h, stronger effect = higher value;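 further: positive z means more ATP and so rescue of galactose-driven cybrid death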
[10] = growth inhibition of DIPG glioma cells, dose response, cell-based, SU-DIPG-XIII, MIPE5.0, CellTiter-Glo, qHTS (AID 1347064; cut-off not given, nearly all actives have AC50 up to about 23 µM;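 on AC50: cells exposed to compound for 48 hours before the viability read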); conditions: SU-DIPG-XIII viability, CellTiter-Glo ATP luminescence
[11] = viability loss in pontine glioma line – cell-based, SU-DIPG-XXV, MIPE5.0, CellTiter-Glo, qHTS, dose response (AID 1347065; cut-off not given, nearly all actives have AC50 up to about 26 µM;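 further: cells exposed to compound for 48 hours before ATP readout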); conditions: CellTiter-Glo ATP luminescence
[12] = sensitizers of A549 cells to miR-34 induction, primary screen, imaging, A549 dox-inducible miR-34, nuclei and caspase counts (AID 1347080;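 active means compounds whose cell count with miR-34 switched on is under 0.7 times the count with it off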); conditions: A549 miR-34 inducible, Hoechst nuclei count, 48 h
[13] = ICB984 medulloblastoma cell growth inhibition, synergistic combos for chromothripsis tumors, cisplatin or BGB combos (AID 1671451; call rule not given here;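 further: cells exposed for 96 hours before readout; 0% = vehicle DMSO and 100% = killing by high DMSO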); conditions: ICB984 medulloblastoma cells, drug combinations, stronger effect = higher value
[14] = JHH-DIPG-1 glioma cell viability, MIPE5.0 library, CellTiter-Glo luminescence, qHTS (AID 1347067; cut-off not given, nearly all actives have AC50 up to about 26 µM;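 further: cells exposed to compound for 48 hours before readout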); conditions: JHH-DIPG-1 glioma viability, CellTiter-Glo ATP luminescence
[15] = SU-DIPG-VI glioma cell viability, MIPE4.0 library, CellTiter-Glo luminescence, qHTS (AID 1347066; cut-off not given, nearly all actives have AC50 up to about 30 µM;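 further: cells exposed to compound for 48 hours before readout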); conditions: CellTiter-Glo ATP luminescence
[16] = MELAS cybrid survival, CellTiter-Glo 48 h, stronger effect = higher value
[17] = Rieske KO mouse fibroblast survival, CellTiter-Glo 72 h
[18] = stronger effect = lower value, cell number ratio, induced over uninduced
[19] = measured here: relative caspase fold change +Dox/-Dox
[20] = measured here: total cells with miR-34 induction, stronger effect = lower value
[21] = measured here: total cells without miR-34 induction

SMILES: CCCCC[C@H](O)/C=C/[C@H]1[C@H](O)CC(=O)[C@@H]1C/C=C\CCCC(=O)O
- parasite load remaining [1]: 43.5% (inactive)
- viability [1]: 99.5%
- remaining activity [2]: 127% (inactive)
- outcome [3]: inactive
- outcome [4]: inactive
- outcome [5]: inactive
- outcome [6]: inactive
- outcome [7]: inactive
- z-score [8, 16]: 0.0898 (inactive)
- z-score [8, 17]: -0.895
- z-score [9]: -0.165 (inactive) and 0.63 (inactive)

SMILES: O=c1ncccn1[C@@H]1O[C@H](CO)[C@@H](O)[C@H]1O
- remaining activity [2]: 115% (inactive)
- outcome [10]: inactive
- outcome [11]: inactive
- outcome [7]: inactive
- fold change [12, 18]: 1 (inactive)
- fold change [12, 19]: 1.17
- cell count [12, 20]: 7460
- cell count [12, 21]: 7440
- z-score [9]: -0.025 (inactive)
- inhibition ([13]; BGB IC20 combo, at 0.005 µM): 4.35%
- inhibition ([13]; BGB IC40 combo, at 0.005 µM): -50.2%
- inhibition ([13]; BGB IC40 combo, at 0.05 µM): -18%
- inhibition ([13]; at 0.5 µM): -16.8% (inactive)
- inhibition ([13]; cisplatin combo, at 0.05 µM): -22.2%
- inhibition ([13]; cisplatin combo, at 0.5 µM): -22.8%
- inhibition ([13]; cisplatin combo, at 5 µM): -30.8%
- inhibition ([13]; measured here: 5 uM single agent, at 5 µM): -3.85%

SMILES: Nc1ncnc2c1ncn2[C@@H]1O[C@H](CO)C[C@H]1O
- remaining activity [2]: 110% (inactive)
- outcome [4]: inactive
- outcome [5]: inactive
- outcome [6]: inactive
- outcome [14]: inactive
- outcome [7]: inactive
- fold change [12, 18]: 0.951 (inactive)
- fold change [12, 19]: 1.64
- cell count [12, 20]: 9150
- cell count [12, 21]: 9630
- z-score [9]: -0.55 (inactive)

SMILES: COc1ccc(Nc2nccc(NCCO)n2)cc1
- remaining activity [2]: 124% (inactive)
- outcome [4]: inactive
- outcome [5]: inactive
- outcome [6]: inactive
- outcome [10]: inactive
- outcome [11]: inactive
- outcome [15]: inactive
- outcome [14]: inactive
- outcome [7]: inactive
- fold change [12, 18]: 0.983 (inactive) and 0.953 (inactive)
- fold change [12, 19]: 2.19 and 1.76
- cell count [12, 20]: 6220 and 9200
- cell count [12, 21]: 6320 and 9660
- z-score [9]: -0.315 (inactive)

SMILES: Oc1ccc(-c2nc(-c3ccc(F)cc3)c(-c3ccncc3)[nH]2)cc1
- parasite load remaining [1]: 28.5% (inactive)
- viability [1]: 95.1%
- remaining activity [2]: 114% (inactive)
- AC50 [4]: 5.9 µM (active)
- outcome [5]: inactive
- AC50 [6]: 23.5 µM (active)
- outcome [15]: inactive
- outcome [7]: inactive
- z-score [8, 16]: -0.659 (inactive)
- z-score [8, 17]: 0.329
- z-score [9]: 1.04 (inactive) and 0.455 (inactive)

SMILES: Clc1ccc(-c2nc3sccn3c2/C=N/OCc2ccc(Cl)c(Cl)c2)cc1
- remaining activity [2]: 112% (inactive)
- outcome [5]: inactive
- outcome [6]: inactive
- AC50 [10]: 20.9 µM (active)
- AC50 [11]: 23.5 µM (active)
- outcome [15]: inactive
- outcome [14]: inactive
- outcome [7]: inactive
- fold change [12, 18]: 0.906 (inactive) and 0.897 (inactive)
- fold change [12, 19]: 1.07 and 1.53
- cell count [12, 20]: 4600 and 7870
- cell count [12, 21]: 5080 and 8770
- z-score [9]: 0.06 (inactive)

SMILES: COc1cc(SC)ccc1C(=O)N1CCC(Cc2ccccc2)CC1
- parasite load remaining [1]: 38.9% (inactive)
- viability [1]: 67%
- remaining activity [2]: 78.3% (inactive)
- outcome [3]: inactive
- outcome [10]: inactive
- outcome [11]: inactive
- outcome [7]: inactive
- fold change [12, 18]: 1.03 (inactive) and 0.864 (inactive)
- fold change [12, 19]: 0.962 and 1.6
- cell count [12, 20]: 7280 and 6350
- cell count [12, 21]: 7040 and 7350
- z-score [9]: -0.91 (inactive) and -0.635 (inactive)
